# The supplement of paper PMC10646978
# ± gives the standard deviation.
# Experiments:
# Conditions in all cases: modulator concentration 10 µM
# [1] = tested on: RAW-Dual (murine macrophage reporter line); experiment: NF-kB reporter (SEAP) activity fold change vs agonist alone; higher = enhanced NF-kB activity
# How it was run: (§1)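 In 384-well plates holding 50 000 RAW-Dual murine macrophage reporter cells per well, compound at 10 μM final was pre-incubated for 1 hour at 37 °C, after which a PRR agonist was added overnight. Supernatant SEAP read with QUANTI-Blue at 620 nm absorbance reported NF-κB, and Lucia luciferase read with QUANTI-Luc luminescence reported IRF. Fold change values come from dividing each reporter signal by the mean of agonist-only control wells on the same plate, averaged over replicate plates with propagated errors.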
# [2] = tested on: RAW-Dual (murine macrophage reporter line); experiment: IRF reporter (Lucia luciferase) activity fold change vs agonist alone; higher = enhanced IRF activity
# How it was run: as §1
# [3] = tested on: RAW-Dual (murine macrophage reporter line); experiment: viability score (confluency relative to resting cells, overnight) (fraction); higher = more viable, active = viable (0.7 or more)
# How it was run: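 Overnight exposure to 10 μM final compound was carried out on RAW-Dual macrophages in 384-well plates. IncuCyte software generated two confluency masks over all wells imaged with IncuCyte. The viability score gives confluency in relation to resting cells. A compound met the cutoff if each mask exceeded 70% of resting cells.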
# [4] = agonist: CpG ODN 1826 0.5 ug/mL
Structure (SMILES),"NF-kB reporter [1, 4]",NF-kB reporter ([1]; agonist: LPS 0.1 ug/mL),NF-kB reporter ([1]; agonist: MPLA […]),IRF reporter ([2]; agonist: 3'3'-cGAMP 10 ug/mL),IRF reporter ([2]; agonist: LPS 0.1 ug/mL),IRF reporter ([2]; agonist: MPLA […]),viability score [3]
NC(=O)c1ccc(N2CCOCC2)c([N+](=O)[O-])c1,1.04 ± 0.087,1 ± 0.089,0.935 ± 0.026,0.984 ± 0.067,1.02 ± 0.05,1.01 ± 0.1,0.993 (active)
COc1cc(C(=O)NCCCCc2ccccc2)cc(OC)c1OC,1.09 ± 0.095,1.04 ± 0.068,0.994 ± 0.034,0.906 ± 0.14,0.993 ± 0.068,0.983 ± 0.14,0.995 (active)
Nc1ncnc2c1ncn2[C@@H]1O[C@H](CO)[C@@H](O)[C@@H]1O,1.15 ± 0.095,0.941 ± 0.047,1.02 ± 0.053,0.953 ± 0.067,0.983 ± 0.077,1.02 ± 0.12,0.991 (active)
COc1ccc(S(=O)(=O)NC(C)C)c2ccccc12,0.904 ± 0.09,0.942 ± 0.084,1.06 ± 0.06,0.999 ± 0.074,1.01 ± 0.13,1.08 ± 0.39,0.951 (active)
Cc1cc(OCC(=O)NCCn2nc(C3CC3)ccc2=O)cc(C)c1Cl,0.861 ± 0.2,1 ± 0.055,1.01 ± 0.064,0.956 ± 0.039,0.823 ± 0.14,1.01 ± 0.26,0.778 (active)
Nc1c2c(nc3ccccc13)CCCC2O (configuration not stated) [Prestw-448],0.958 ± 0.059,0.88 ± 0.068,0.958 ± 0.026,1.01 ± 0.042,0.964 ± 0.05,0.906 ± 0.087,0.994 (active)
CN1CC(O)C2=C/C(=N/NC(N)=O)C(=O)C=C21 (configuration not stated),0.855 ± 0.048,1 ± 0.084,0.927 ± 0.065,0.99 ± 0.046,1.09 ± 0.18,1.24 ± 0.44,0.665 (inactive)
Cc1c(C(=O)NN2CCCCC2)nn(-c2ccc(Cl)cc2Cl)c1-c1ccc(Cl)cc1,0.799 ± 0.037,1.25 ± 0.11,0.981 ± 0.075,0.282 ± 0.015,0.618 ± 0.13,0.752 ± 0.17,1 (active)
Cc1cc(OCC(=O)NNC(=O)COc2ccc(Br)cc2Br)cc(C)c1Cl,0.961 ± 0.098,0.857 ± 0.13,0.985 ± 0.036,0.895 ± 0.15,0.987 ± 0.051,0.98 ± 0.086,0.945 (active)
CC(C)(C)c1cc(C(=O)Oc2cccc3cccnc23)cc(C(C)(C)C)c1,0.895 ± 0.05,0.976 ± 0.06,0.923 ± 0.064,0.938 ± 0.034,1.25 ± 0.097,1.23 ± 0.12,1 (active)
Cl.NC1=NCC2c3ccccc3Cc3ccccc3N12 (configuration not stated),1.03 ± 0.077,1.09 ± 0.056,1.06 ± 0.077,0.898 ± 0.068,0.982 ± 0.051,0.822 ± 0.11,1 (active)
CCc1cc(=O)oc2cc(OCC(=O)OC(C)C)ccc12,0.827 ± 0.064,0.857 ± 0.042,1.11 ± 0.096,1.04 ± 0.048,1.44 ± 0.096,1.73 ± 0.24,1 (active)
Cc1cc(-c2csc(NCc3ccccc3)n2)c(C)o1.Cl,0.766 ± 0.043,0.892 ± 0.13,1 ± 0.026,0.576 ± 0.026,0.924 ± 0.07,1.1 ± 0.13,0.991 (active)
Cl.Cl.O=C(O)COCCN1CCN(C(c2ccccc2)c2ccc(Cl)cc2)CC1 (configuration not stated),0.906 ± 0.15,0.996 ± 0.29,0.892 ± 0.05,0.942 ± 0.029,1.17 ± 0.39,1.14 ± 0.11,0.987 (active)
CN(C)CCOC(C)(c1ccccc1)c1ccccn1.O=C(O)CCC(=O)O (configuration not stated),0.876 ± 0.12,1.25 ± 0.39,0.954 ± 0.067,0.862 ± 0.029,1.41 ± 0.33,1.16 ± 0.15,1 (active)
CCCCNCCCCOc1ccc(C)cc1C(C)(C)C,0.441 ± 0.12,0.167 ± 0.036,1.38 ± 0.048,0.0798 ± 0.034,0.201 ± 0.056,2.6 ± 0.65,0.0697 (inactive)
CN(C)CCC(c1ccc(Cl)cc1)c1ccccn1.O=C(O)/C=C\C(=O)O (configuration not stated),1.02 ± 0.14,1.08 ± 0.23,1.1 ± 0.13,0.799 ± 0.042,1.23 ± 0.14,1.11 ± 0.085,0.995 (active)
C=C1C(=O)OC2CC3(C)CCCC(C)C3=CC12 (configuration not stated),0.85 ± 0.054,0.72 ± 0.068,0.685 ± 0.06,0.0319 ± 0.0039,0.738 ± 0.059,0.839 ± 0.15,0.73 (active)

Structure (SMILES),"NF-kB reporter [1, 4]",NF-kB reporter ([1]; agonist: LPS 0.1 ug/mL),NF-kB reporter ([1]; agonist: MPLA […]),IRF reporter ([2]; agonist: 3'3'-cGAMP 10 ug/mL),IRF reporter ([2]; agonist: LPS 0.1 ug/mL),IRF reporter ([2]; agonist: MPLA […]),viability score [3]
O=c1cc(O)c(Cl)c[nH]1,0.953 ± 0.11,0.952 ± 0.15,1 ± 0.052,1.01 ± 0.12,0.925 ± 0.033,0.839 ± 0.13,0.996 (active)
O=C(NC12CC3CC(CC(C3)C1)C2)N1CCOCC1,0.95 ± 0.16,1.02 ± 0.084,0.989 ± 0.12,0.993 ± 0.027,1.22 ± 0.21,1.32 ± 0.17,0.967 (active)
CCOC(=O)C1=CC2(CC)CCCN3CCc4c(n1c1ccccc41)C32 (configuration not stated),0.79 ± 0.061,0.928 ± 0.078,0.915 ± 0.09,0.963 ± 0.032,1.3 ± 0.13,1.4 ± 0.21,1.03 (active)
O=C(O)CCC(=O)O.O=C(O[C@H]1CN2CCC1CC2)N1CCc2ccccc2[C@@H]1c1ccccc1,0.544 ± 0.087,0.886 ± 0.046,1.07 ± 0.029,0.921 ± 0.1,1.05 ± 0.097,0.977 ± 0.11,0.992 (active)
Cc1ccc(F)c(NC(=O)Nc2ccc(-c3cccc4[nH]nc(N)c34)cc2)c1,0.692 ± 0.1,0.758 ± 0.2,1.59 ± 0.16,0.102 ± 0.0067,1.04 ± 0.22,1.19 ± 0.38,0.829 (active)
CN1CCN(CCCN2c3ccccc3Sc3ccc(Cl)cc32)CC1.O=C(O)/C=C\C(=O)O.O=C(O)/C=C\C(=O)O,1.01 ± 0.049,1.14 ± 0.098,2.15 ± 0.15,0.14 ± 0.012,0.479 ± 0.12,0.435 ± 0.13,0.86 (active)
O=C(NCCCc1cnc2ncnn2c1)c1cccc2ccccc12,0.88 ± 0.039,0.857 ± 0.071,1.06 ± 0.059,1.02 ± 0.057,1.23 ± 0.14,1.45 ± 0.39,0.98 (active)
Nc1nccs1,0.948 ± 0.14,1.22 ± 0.088,0.91 ± 0.055,0.89 ± 0.03,1.32 ± 0.16,1.2 ± 0.09,1 (active)
COc1cc(CNCc2ccc3ccccc3c2)cc(OC)c1,1.26 ± 0.12,0.986 ± 0.1,1.24 ± 0.1,1.19 ± 0.35,0.906 ± 0.043,2.05 ± 0.17,0.589 (inactive)
CCOC(=O)C(CC)Oc1ccc2c(C)c(CC)c(=O)oc2c1 (configuration not stated),0.955 ± 0.063,0.875 ± 0.071,0.976 ± 0.035,0.832 ± 0.03,0.852 ± 0.13,0.848 ± 0.27,0.986 (active)
CS(=O)(=O)N(CC(=O)Nc1ccccc1Cl)c1ccc(Cl)c(C(F)(F)F)c1,0.753 ± 0.067,1.08 ± 0.062,0.874 ± 0.052,1.52 ± 0.11,1.35 ± 0.14,1.25 ± 0.2,0.961 (active)
CC1(C)CCCC2(C)C1CCC1(C)OC(=O)CC12 (configuration not stated),0.532 ± 0.077,0.669 ± 0.11,0.762 ± 0.026,0.943 ± 0.11,0.929 ± 0.07,1.37 ± 0.18,0.159 (inactive)
CC(=O)OC1(C(C)=O)CCC2C3C=C(C)C4=CC(=O)CCC4(C)C3CCC21C (configuration not stated),1.18 ± 0.088,1.08 ± 0.054,1.21 ± 0.026,1.04 ± 0.069,0.875 ± 0.1,0.986 ± 0.14,0.995 (active)
CCN(CC)c1ccc(C=Nc2c(C)cc(C)cc2C)cc1,0.97 ± 0.08,1.03 ± 0.086,0.959 ± 0.054,0.894 ± 0.046,0.968 ± 0.063,0.94 ± 0.065,1 (active)
O=C(c1cc2ccccc2o1)N1CC(N2C(=O)CNC2=O)C1,1.17 ± 0.28,1.04 ± 0.081,1.06 ± 0.077,0.933 ± 0.038,1.12 ± 0.15,1.33 ± 0.13,0.989 (active)
Brc1ccc2ncnc(NCc3ccco3)c2c1,0.856 ± 0.14,1.98 ± 0.16,2.54 ± 0.3,0.373 ± 0.021,0.647 ± 0.12,0.7 ± 0.12,0.996 (active)
O=C(Nc1ccc([N+](=O)[O-])cc1Br)C1CC12CCC2 (configuration not stated),0.957 ± 0.074,0.83 ± 0.068,1.05 ± 0.13,1.03 ± 0.049,1.39 ± 0.27,1.55 ± 0.38,1.02 (active)
O=C(CSc1nc2c(c(=O)n1-c1ccccc1)SCC2)N1CCN(c2ccccc2)CC1,0.985 ± 0.08,1.09 ± 0.057,1.14 ± 0.036,1.15 ± 0.081,0.879 ± 0.046,0.953 ± 0.076,1 (active)
